In ChEMBL document CHEMBL3988442, “University of Dundee, Small-Polar-MMV Screening Library” (2021):
For some assays here: Results with a measured potency or affinity are listed apart.

Tests used:
Set-up in all cases: scale not given: direction of the effect not stated beside the values
[1] = molecular target: Protein translocase subunit SecA (Escherichia coli (strain K12)) (UniProt P10408); assay: Assay to Identify E. coli SecA ATPase Inhibitors; format: functional; conditions: 30 µM
[2] = molecular target: T1, Ubiquitin-activating enzyme e1, putative (Leishmania donovani (strain BPK282A1)) (UniProt E9BSI1); assay: Leishmania donovani Ubiquitin Activating Enzyme (LdE1); format: functional; conditions: 30 µM
T1 sequence (whole entry): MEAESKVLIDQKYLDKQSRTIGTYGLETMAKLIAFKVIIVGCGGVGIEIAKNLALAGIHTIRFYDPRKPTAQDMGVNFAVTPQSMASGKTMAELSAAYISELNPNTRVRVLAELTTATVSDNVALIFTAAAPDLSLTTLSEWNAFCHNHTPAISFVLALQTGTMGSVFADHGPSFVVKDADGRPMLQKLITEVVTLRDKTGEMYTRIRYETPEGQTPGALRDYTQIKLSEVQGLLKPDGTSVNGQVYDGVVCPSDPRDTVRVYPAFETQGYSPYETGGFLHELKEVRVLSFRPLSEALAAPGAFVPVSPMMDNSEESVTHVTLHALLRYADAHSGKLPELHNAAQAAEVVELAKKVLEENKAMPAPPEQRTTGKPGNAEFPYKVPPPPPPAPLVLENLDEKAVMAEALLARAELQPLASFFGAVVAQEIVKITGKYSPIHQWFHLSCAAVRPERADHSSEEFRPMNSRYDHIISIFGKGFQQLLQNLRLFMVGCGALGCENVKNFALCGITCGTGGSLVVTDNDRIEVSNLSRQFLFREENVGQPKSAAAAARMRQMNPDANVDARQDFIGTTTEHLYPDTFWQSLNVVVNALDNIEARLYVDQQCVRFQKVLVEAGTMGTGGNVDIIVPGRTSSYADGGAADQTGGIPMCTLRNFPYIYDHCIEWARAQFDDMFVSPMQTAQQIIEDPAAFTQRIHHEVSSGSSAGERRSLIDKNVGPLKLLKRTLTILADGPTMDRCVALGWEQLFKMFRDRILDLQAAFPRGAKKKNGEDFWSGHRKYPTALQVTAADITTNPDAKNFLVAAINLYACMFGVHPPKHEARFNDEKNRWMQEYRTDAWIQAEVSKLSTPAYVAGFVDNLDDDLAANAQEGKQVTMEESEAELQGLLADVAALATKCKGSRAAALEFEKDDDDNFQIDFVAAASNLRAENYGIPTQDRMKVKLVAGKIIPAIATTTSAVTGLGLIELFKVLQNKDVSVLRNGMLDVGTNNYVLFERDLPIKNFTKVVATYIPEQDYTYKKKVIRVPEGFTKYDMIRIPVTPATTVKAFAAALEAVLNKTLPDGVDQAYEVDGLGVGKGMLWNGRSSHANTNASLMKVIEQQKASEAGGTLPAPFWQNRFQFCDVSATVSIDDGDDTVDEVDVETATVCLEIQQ

[3] = molecular target: AMP-activated protein kinase, AMPK (Homo sapiens) (UniProt P54646+O43741+P54619+Q9UGJ0+Q9Y478+Q13131+Q9UGI9); assay: AMP-dependent Kinase enzyme assay. An in vitro enzyme assay that detects ADP turnover that is directly proportional to AMPK activity. This uses naive AMPK that is activated during the assay with MK-8722; format: functional; conditions: 30 µM
[4] = molecular target: Sialic acid-binding Ig-like lectin 9 (Homo sapiens) (UniProt Q9Y336); assay: Hs-Siglec9 ALPHAscreen SOP 20170721; conditions: 10 µM
Trypanosoma cruzi = assay: Trypanosoma cruzi phosphomannomutase and mannose-1-phosphate guanylyltransferase assay; format: functional; conditions: 10 µM
[5] = molecular target: T2, Arginase-2, mitochondrial (Homo sapiens) (UniProt P78540); assay: in vitro enzyme assay to detect the production of urea directly proportional to the activity of Arginase II; format: functional; conditions: 33.3 µM; also: in the data most compounds retested in dose-response had high values
T2 sequence (whole entry): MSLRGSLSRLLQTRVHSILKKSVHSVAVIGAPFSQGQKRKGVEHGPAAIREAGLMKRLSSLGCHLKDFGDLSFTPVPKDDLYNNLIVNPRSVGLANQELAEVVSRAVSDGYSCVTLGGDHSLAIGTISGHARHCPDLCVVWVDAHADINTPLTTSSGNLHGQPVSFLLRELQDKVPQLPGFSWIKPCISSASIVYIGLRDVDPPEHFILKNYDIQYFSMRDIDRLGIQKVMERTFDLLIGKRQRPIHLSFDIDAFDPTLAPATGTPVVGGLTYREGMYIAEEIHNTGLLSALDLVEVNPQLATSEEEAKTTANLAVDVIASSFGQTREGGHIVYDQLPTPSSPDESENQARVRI

[6] = molecular target: T3, Proteasome subunit beta (Trypanosoma cruzi) (UniProt O96673); assay: Trypanosoma cruzi proteasome chymotrypsin-like activity (TcProtChymo) assay.; also: in the data most compounds retested in dose-response had high values; format: functional; conditions: 9.37 µM
T3 sequence (whole entry): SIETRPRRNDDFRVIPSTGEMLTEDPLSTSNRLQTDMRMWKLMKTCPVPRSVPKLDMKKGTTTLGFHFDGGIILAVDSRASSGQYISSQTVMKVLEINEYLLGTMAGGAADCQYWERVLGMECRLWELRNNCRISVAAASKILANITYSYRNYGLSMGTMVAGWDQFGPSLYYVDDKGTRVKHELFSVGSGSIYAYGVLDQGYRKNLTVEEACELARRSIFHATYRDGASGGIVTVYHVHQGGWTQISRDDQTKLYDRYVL

Homo sapiens = species: Homo sapiens; assay: To identify inhibition of the IFN signalling (Jak-Stat) pathway via expression of an eGFP reporter gene under the control of an IFN-stimulated response element (ISRE) containing MxA promoter.; format: functional; conditions: 30 µM
[7] = molecular target: T4, Tyrosyl-tRNA synthetase, putative (Trypanosoma cruzi (strain CL Brener)) (UniProt Q4DSP6); assay: Trypanosoma cruzi tyrosyl tRNA synthetase (TcYRS) _High Tyrosine SOP; format: functional; conditions: 30 µM; also: in the data most compounds retested in dose-response had high values
T4 sequence (whole entry): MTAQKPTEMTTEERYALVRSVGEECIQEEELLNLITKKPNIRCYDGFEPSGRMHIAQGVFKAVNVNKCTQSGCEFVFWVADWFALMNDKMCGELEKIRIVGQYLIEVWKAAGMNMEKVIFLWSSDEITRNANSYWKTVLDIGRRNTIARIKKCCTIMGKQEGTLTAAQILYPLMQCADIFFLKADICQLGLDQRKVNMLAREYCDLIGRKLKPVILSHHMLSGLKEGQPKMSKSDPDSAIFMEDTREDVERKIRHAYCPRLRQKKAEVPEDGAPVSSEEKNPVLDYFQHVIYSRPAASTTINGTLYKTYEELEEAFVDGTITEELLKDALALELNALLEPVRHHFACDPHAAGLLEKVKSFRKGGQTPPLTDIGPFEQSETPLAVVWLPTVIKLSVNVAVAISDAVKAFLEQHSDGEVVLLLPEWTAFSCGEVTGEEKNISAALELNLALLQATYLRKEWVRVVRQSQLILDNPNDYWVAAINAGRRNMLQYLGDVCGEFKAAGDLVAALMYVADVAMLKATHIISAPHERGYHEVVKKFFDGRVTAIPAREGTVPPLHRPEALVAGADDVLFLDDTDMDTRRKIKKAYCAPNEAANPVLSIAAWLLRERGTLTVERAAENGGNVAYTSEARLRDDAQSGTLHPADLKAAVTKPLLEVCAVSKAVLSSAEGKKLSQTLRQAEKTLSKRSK

[8] = molecular target: T4, Tyrosyl-tRNA synthetase, putative (Trypanosoma cruzi (strain CL Brener)); assay: Trypanosoma cruzi tyrosyl tRNA synthetase (TcYRS) SOP; format: functional; conditions: 30 µM
[9] = molecular target: Chromo domain-containing protein 1 (Saccharomyces cerevisiae (strain ATCC 204508 / S288c) (Baker's yeast)) (UniProt P32657); assay: ScCHD-1 Enzyme Inhibition Assay; format: functional; conditions: 30 µM; also: in the data most compounds retested in dose-response had high values
Chromo domain-containing protein 1 (Saccharomyces cerevisiae (strain ATCC 204508 / S288c) (Baker's yeast)), sequence (P32657 whole entry, the tested form may be a part): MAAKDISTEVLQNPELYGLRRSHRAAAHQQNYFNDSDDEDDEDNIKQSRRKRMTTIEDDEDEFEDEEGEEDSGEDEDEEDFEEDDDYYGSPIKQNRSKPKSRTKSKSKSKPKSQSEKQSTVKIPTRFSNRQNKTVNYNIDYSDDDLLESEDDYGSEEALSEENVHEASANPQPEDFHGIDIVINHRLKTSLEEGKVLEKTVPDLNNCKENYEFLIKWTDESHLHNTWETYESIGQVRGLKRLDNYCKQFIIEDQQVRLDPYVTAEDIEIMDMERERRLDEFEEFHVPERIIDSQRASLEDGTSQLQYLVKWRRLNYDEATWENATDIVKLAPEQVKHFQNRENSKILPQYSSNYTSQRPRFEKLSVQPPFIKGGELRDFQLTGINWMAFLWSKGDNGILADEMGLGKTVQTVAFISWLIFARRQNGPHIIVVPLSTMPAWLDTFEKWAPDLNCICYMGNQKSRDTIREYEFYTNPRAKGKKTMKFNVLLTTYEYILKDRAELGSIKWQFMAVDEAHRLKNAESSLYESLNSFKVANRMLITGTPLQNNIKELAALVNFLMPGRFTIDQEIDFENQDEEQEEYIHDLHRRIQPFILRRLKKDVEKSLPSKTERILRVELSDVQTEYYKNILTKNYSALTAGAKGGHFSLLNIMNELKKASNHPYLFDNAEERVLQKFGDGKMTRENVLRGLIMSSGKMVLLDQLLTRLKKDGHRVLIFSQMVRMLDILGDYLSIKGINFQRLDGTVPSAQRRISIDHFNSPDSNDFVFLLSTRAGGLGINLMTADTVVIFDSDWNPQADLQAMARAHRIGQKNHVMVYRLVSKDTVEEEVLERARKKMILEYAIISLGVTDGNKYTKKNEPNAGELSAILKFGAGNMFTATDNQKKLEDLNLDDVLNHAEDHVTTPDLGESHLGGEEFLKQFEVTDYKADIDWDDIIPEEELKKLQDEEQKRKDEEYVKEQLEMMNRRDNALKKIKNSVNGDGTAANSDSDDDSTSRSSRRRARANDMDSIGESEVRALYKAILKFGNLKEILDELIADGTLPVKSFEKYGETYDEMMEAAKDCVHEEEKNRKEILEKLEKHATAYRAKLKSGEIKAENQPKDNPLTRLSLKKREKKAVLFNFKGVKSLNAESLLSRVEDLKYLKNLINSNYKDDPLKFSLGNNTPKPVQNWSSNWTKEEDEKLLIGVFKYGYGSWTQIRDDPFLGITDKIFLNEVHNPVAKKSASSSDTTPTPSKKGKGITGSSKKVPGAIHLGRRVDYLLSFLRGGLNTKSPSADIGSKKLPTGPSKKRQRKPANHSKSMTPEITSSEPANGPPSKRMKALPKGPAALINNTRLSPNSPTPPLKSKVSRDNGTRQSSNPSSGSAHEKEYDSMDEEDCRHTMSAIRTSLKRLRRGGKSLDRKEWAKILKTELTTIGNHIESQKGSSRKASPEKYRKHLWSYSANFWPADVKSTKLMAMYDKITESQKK

Protein translocase subunit SecA (Escherichia coli (strain K12)), sequence (P10408 whole entry): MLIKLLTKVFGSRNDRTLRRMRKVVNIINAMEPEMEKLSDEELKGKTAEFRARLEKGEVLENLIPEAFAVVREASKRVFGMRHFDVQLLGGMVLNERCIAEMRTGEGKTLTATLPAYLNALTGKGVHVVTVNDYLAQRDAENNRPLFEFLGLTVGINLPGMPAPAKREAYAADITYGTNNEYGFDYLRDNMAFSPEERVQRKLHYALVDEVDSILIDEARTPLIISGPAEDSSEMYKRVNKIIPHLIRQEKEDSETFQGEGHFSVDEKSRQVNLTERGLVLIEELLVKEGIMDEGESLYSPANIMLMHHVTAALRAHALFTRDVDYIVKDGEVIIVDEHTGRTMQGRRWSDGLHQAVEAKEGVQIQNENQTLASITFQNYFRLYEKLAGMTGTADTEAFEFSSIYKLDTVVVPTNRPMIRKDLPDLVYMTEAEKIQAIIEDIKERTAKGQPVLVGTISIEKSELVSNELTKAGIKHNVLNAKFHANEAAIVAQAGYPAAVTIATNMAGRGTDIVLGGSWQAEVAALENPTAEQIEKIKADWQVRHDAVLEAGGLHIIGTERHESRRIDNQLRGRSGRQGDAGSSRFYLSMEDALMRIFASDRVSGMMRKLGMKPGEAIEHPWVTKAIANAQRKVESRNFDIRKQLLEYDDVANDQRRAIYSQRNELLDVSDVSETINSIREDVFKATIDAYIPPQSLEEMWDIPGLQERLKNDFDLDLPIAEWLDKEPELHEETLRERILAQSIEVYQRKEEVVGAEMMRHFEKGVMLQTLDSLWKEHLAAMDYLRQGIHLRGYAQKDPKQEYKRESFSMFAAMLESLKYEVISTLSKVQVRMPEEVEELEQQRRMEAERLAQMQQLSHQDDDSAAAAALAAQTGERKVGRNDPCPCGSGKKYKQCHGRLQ
Sialic acid-binding Ig-like lectin 9 (Homo sapiens), sequence (Q9Y336 whole entry): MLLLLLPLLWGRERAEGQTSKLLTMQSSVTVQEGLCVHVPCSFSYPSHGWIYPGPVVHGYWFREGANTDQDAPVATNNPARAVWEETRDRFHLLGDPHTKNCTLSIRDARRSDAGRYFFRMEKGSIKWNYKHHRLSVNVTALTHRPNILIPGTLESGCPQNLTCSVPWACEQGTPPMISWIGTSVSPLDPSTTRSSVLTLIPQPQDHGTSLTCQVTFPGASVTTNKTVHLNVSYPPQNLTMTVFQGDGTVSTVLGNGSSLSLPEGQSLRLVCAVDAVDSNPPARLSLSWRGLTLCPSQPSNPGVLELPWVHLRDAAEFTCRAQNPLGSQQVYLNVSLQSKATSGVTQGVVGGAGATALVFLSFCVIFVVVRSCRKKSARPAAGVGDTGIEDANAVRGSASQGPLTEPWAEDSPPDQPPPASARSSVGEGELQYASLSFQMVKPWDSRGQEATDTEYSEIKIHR

| Compound | Percent Effect [1] [%] | Percent Effect [2] [%] | Percent Effect [3] [%] | Percent Effect [4] [%] | Percent Effect (Trypanosoma cruzi) [%] | Percent Effect [5] [%] | Percent Effect [6] [%] | Percent Effect (Homo sapiens) [%] | Percent Effect [7] [%] | Percent Effect [8] [%] | Percent Effect [9] [%] |
| --- | --- | --- | --- | --- | --- | --- | --- | --- | --- | --- | --- |
| CC(NC(=O)N(C)Cc1ccsc1)c1ccc2c(c1)NC(=O)CO2 (configuration not stated) | -2.37 | 13.2 | 0.427 | 7.9 | 6.39 | 1.15 | 8.52 | 9.49 | 5.39 | 19.5 | -10.1 |
| CCn1ncc2c1CCCC2NCc1cccc2c1OCCO2 (configuration not stated) | -2.98 | -6.33 | 6.39 | -0.488 | -0.718 | 4.09 | 0 | 12.6 | 0 | 2.53 | -17.9 |
| Cc1ccc(CNC(=O)NCCCn2nc3ccccn3c2=O)s1 | -7.23 | 16.2 | -11 | 15.3 | 6.89 | -18.8 | 5.95 | 7.36 | 6.4 | -70.4 | -16.6 |
| Cc1ccc2c(c1)CN(C(=O)c1ccccc1F)C(CN(C)C)CO2 (configuration not stated) | -0.708 | 12.2 | 14.3 | -7.4 | -5.73 | -4.41 | 11.7 | 0.0165 | 1.07 | 3.9 | -10 |
| Cc1ncc(CNC(=O)CCc2cccc(F)c2)c(C2CCCN2C)n1 (configuration not stated) | -7.92 | 9.46 | -0.703 | 1.74 | 0.988 | -3.94 | 5.15 | 2.42 | 2.15 | 9.09 | -19.1 |
| Cc1ccc(N(C)C2CCN(C(=O)c3ccsc3)CC2)nn1 | -3.77 | 5.2 | 5.3 | 11.4 | 5.62 | -7.47 | 10.6 | 1.47 | 5.83 | 19.5 | -7.83 |
| CC1=N[C@@]2(CC[C@@H]3CN(CC(=O)N(C)C)C[C@@H]32)C(=O)N1CC(C)C | 3.62 | 12 | 42.2 | 1.63 | -8.25 | -20.6 | 9.43 | 24.2 | 1.06 | 0 | -8.72 |
| COCC1c2nnn(CC3CC3)c2CCN1C(=O)c1ccnnc1 (configuration not stated) | -5.05 | 21.6 | -7.32 | 32.8 | 3.81 | 3.23 | 3.86 | -2.31 | 6.45 | 13.6 | -10.1 |
| CCOc1ccc(C(C)NC(=O)N2CCC(C(N)=O)CC2)cc1OC (configuration not stated) | -4.66 | 10.8 | 4.64 | 6.99 | 6.76 | 1.43 | 14.7 | 4.99 | 5.82 | 12.2 | -0.606 |
| O=C1CCSCC(C(=O)N2CCN(C3CCCCC3)CC2)N1 (configuration not stated) | -2.82 | 0 | -2.68 | -4.3 | 0.979 | 3.64 | 2.48 | -1.47 | 5.38 | 12.5 | -0.805 |
| CCN1CCN(CC(O)c2ccc(F)cc2)CC1 (configuration not stated) | -4.5 | 2.7 | -2.92 | 3.74 | -2.92 | -0.401 | 3.96 | 3.68 | 5.42 | 13.6 | -6.3 |
| COc1cccc(CN(C)Cc2cccc(C#N)c2)c1OC | -2.4 | 10.8 | -3.58 | 5.68 | 5.08 | 23.3 | 8.88 | 7.86 | 1.98 | -1.22 | -6.76 |
| O=c1cc2c(nn1CN1CCOCC1)CCC2 | -2.09 | 14.7 | -2.08 | -0.0396 | -0.786 | -6.87 | 11.3 | 14.3 | 6.35 | 15.4 | -8.17 |
| Cc1ncccc1O[C@H]1CCN(C(=O)c2cccs2)CC[C@@H]1O | -1.97 | -9.46 | 7.91 | 0.722 | -2.17 | -2.09 | 2.03 | 4.21 | 1.07 | -1.3 | -0.631 |
| Cc1ncsc1C(=O)NCCOc1ncc(Cl)cc1Cl | -6.27 | 5.41 | 1.84 | 0.223 | 0.977 | 4.17 | 11.1 | 25.4 | 10.9 | 11 | -5.96 |
| Cc1csc(N2CCN(C(=O)CCc3nccs3)CC2)n1 | -6.78 | 8.11 | -8.38 | 7.91 | 3.11 | -17.2 | 5.59 | 11.7 | 12.3 | 28.4 | -11.1 |
| COc1ccc(NC(=O)Cn2nc(C)c(C)cc2=O)cc1OC | -0.134 | 0 | -0.466 | 23.4 | 5.79 | 20.5 | 8.97 | 2.79 | 0.529 | 9.76 | -7.49 |
| CS(=O)(=O)NC1CCCN(C(=O)NCc2cc[nH]n2)C1 (configuration not stated) | -5.06 | -31.2 | -5.48 | -13.5 | 5 | -6.11 | 17.1 | -0.514 | 8.57 | 21.2 | -16.2 |
| Cn1ccc(C(=O)N2CCN(c3ncccn3)CC2)cc1=O | -7.23 | 5.41 | 33.6 | 9.56 | -3.49 | -2 | 6.13 | 4.12 | 3.45 | 11.1 | -2.92 |
| CCn1nnc2c1C(COC)CN(Cc1ccsc1)C2 (configuration not stated) | -6.4 | 5.41 | 1.42 | -2.12 | -5.77 | -2.73 | 10.2 | -14.5 | 2.15 | 3.7 | -3.53 |
| OC(COCc1ccc(Cl)cc1)CN1CCC(c2ccn[nH]2)CC1 (configuration not stated) | -3.72 | 20.2 | -9.18 | -2.48 | 7.27 | -3.04 | 3.03 | -5.57 | 5.42 | 26.6 | -7.16 |
| COCCCNC(=O)CN(C)C(=O)c1cc(C)ccc1O | -3.14 | 16.2 | -6.15 | -4.94 | -5.48 | -0.924 | 7 | -3.62 | 3.96 | 15.8 | -7.89 |
